Compound activity deposited in PubChem by several laboratories.
Hits are enriched below; roughly 3.3% of the tested compounds scored in any of these assays.
UBC13 inh = UBC13 polyubiquitin chain formation inhibitors, primary screen, biochemical, TR-FRET, uHTS; AID 485273, 2010; actives 0.47% (n = 330,000); inhibition, % at 20 µM; Ubiquitin-conjugating enzyme E2 N (Homo sapiens), P61088; in the data active means inhibition above about 45%, passing the limit was not always enough
Target sequence (P61088 whole entry, looked up): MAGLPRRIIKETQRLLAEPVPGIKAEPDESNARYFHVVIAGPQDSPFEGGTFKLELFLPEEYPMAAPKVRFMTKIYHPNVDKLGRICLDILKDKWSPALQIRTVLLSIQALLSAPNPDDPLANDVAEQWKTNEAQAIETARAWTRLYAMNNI
SUMO HTRF inh = inhibitors of in vitro SUMOylation cascade, primary screen, biochemical, HTRF, uHTS; HTRF SUMOylation assay, SAE1/SAE2 + UBC9; inhibition, % at 35 µM; SUMO-conjugating enzyme UBC9 (Homo sapiens), P63279; actives 0.36% (n = 290,000); AID 2006, 2009; in the data active means inhibition above about 50%, passing the limit was not always enough
Target sequence (P63279 whole entry, looked up): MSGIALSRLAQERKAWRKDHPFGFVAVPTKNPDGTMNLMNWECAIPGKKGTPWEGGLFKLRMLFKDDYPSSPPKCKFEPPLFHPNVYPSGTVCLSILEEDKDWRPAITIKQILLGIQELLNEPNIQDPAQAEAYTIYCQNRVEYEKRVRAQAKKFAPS
GRIN3A LBD mod = binders of NR3A ligand-binding domain, primary screen, biophysical, differential scanning fluorimetry, uHTS. Glutamate receptor ionotropic, NMDA 3A (GRIN3A) ligand-binding domain. actives 2.5% (n = 340,000). Tm shift relative to glycine control, % at 25 µM. NR3A LBD differential scanning fluorimetry, Tm shift; 0% = protein alone, 100% = glycine-bound protein;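 active means melting temperature shift of at least 10% of the positive control shift, at one fixed dose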
HGIII-sPLA2 inh = human group III sPLA2 inhibitors, primary screen, biochemical, QFRET, BODIPY PC-A2 liposome substrate; AID 743126, 2013; inhibition, % at 12.2 µM; actives 0.56% (n = 370,000); QFRET BODIPY PC-A2 liposome hydrolysis, fluorescence;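 active means inhibition above mean plus 3 SD of compounds lying within the high and low control bounds, cut at about 19% in these data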;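 further: 0% = median of test compound wells and 100% = no enzyme DMSO wells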
Numbers without * were called inactive; · = no result given.

SMILES | UBC13 inh | SUMO HTRF inh | GRIN3A LBD mod | HGIII-sPLA2 inh
Cc1ccc(S(=O)(=O)N(C)CC(=O)O/N=C(\N)c2ccc([N+](=O)[O-])cc2)cc1 | -6.3 | -3.6 | 21.3* | -2.9
CCCCCCCCCCn1c2c(c(=N)c3c1CCC3)CCC2 | 61.9* | 14.2 | -7.0 | -4.4
CC(C)C(=O)OCCCN1C(=O)CCC12CCC(c1ccccc1)CC2 (configuration not stated) | · | · | · | -4.6
COC(=O)[C@]12C[C@H](CC(=O)NCc3ccc(C)o3)C(=O)N(Cc3cccc4ccccc34)C1=C[C@H](C1CCCC1)O[C@@H]2C | · | · | · | -13.3
CN(C)c1cccc(/C=C2\CC3(OC(=O)c4ccc(F)cc4)CCCN2C3)c1 (configuration not stated) | · | · | · | 14.1
CC(C)(C)NC(=O)C(c1cccnc1)N(C(=O)c1cccs1)c1ccc(C(C)(C)C)cc1 (configuration not stated) | · | · | · | 11.7
COc1cccc(-c2cc(=O)c3cc(NC(=O)c4ccccc4)ccc3[nH]2)c1 | 0.1 | 14.9 | 26.2* | 8.4
CCC(C)c1ccc(C(C)NC(=S)NCc2ccc(F)cc2)cc1 (configuration not stated) | 1.3 | -12.2 | 12.7* | 4.1
O=C(/C=C/c1ccccc1)Nc1cccc(C(=O)NCCc2ccccc2)c1 | · | · | 17.5* | -12.6
O[C@H](COc1ccc(C(F)(F)F)cc1)CN1CCC(C(O)(c2ccccc2)c2ccccc2)CC1 | · | · | · | -17.6
Cc1ccc(N2C(=O)CS/C2=C(\C(Cl)=C(Cl)Cl)[N+](=O)[O-])cc1 | -28.9 | 6.8 | 10.7* | 1.2
COc1ccc(C(=O)N2CCCC(Nc3ccc(C)c(C)c3)C2)c(OC)n1 (configuration not stated) | -2.1 | -9.0 | 31.7* | 3.6
O=C(N/N=C/c1ccccc1)c1[nH]c2ccc(Br)cc2c1-c1ccccc1 | -4.8 | 3.7 | 26.6* | 9.4
N#C/C(=C(/O)COC(=O)c1ccccc1O)c1nc2ccccc2s1 | -14.5 | 16.9 | 12.8* | -6.1
CCOC(=O)C1(Cc2ccccc2)CCN(Cc2ccccc2[N+](=O)[O-])CC1 | · | · | · | 0.7
NC(=O)c1c(NC(=O)CN2CCOCC2)sc2c1CCC2 | 0.5 | 4.2 | -6.7 | -1.6
COc1ccc(OCC(=O)NNC(=O)c2cccs2)cc1 | 5.5 | -11.4 | -2.7 | -1.9
Cc1cccc(NC(=O)CSc2ncnc3sc4c(c23)CCCC4)c1 | · | · | · | -2.8
CCOC(=O)c1ccc(NC(=S)NCC(O)c2ccccc2)cc1 (configuration not stated) | -2.6 | -28.6 | 10.3* | -17.8
CC(=N\Nc1ccc(Cl)cc1)/C(=N/O)C(=O)Nc1ccccc1 | 5.9 | 9.8 | 22.9* | -28.7
COc1ccc(C)cc1S(=O)(=O)N1CCCC(N2CCOCC2)C1 (configuration not stated) | -12.4 | 7.5 | 0.5 | -4.9
CCC(=O)NCC[C@@H]1CCc2ccc3c(c21)CCO3 | · | · | · | 1.3
O=C(N/N=C/c1ccc(O)cc1)c1cc(-c2ccccc2)nc2ccccc12 | 1.0 | 4.0 | 13.4* | -30.5
CC(C)(C)OC(=O)N1CCOCCOCCN(C(=O)OC(C)(C)C)CCOCCOCC1 | -2.8 | 6.6 | 705.0* | -1.9
COc1ccccc1C/C(N)=N/OC(=O)COc1cccc(C)c1 | 8.3 | -11.1 | 12.7* | -2.3
SMILES | UBC13 inh | SUMO HTRF inh | GRIN3A LBD mod | HGIII-sPLA2 inh
CN1CCCN(C(=O)CN2C(=O)CC(C)(C)S(=O)(=O)c3ccccc32)CC1 | · | · | · | -2.1
C=CCn1c(=O)[nH]c2nc3cc(N=CN(C)C)c(C)cc3nc2c1=O | -81.5 | 29.4 | 0.5 | -37.7
O=C(COC(=O)c1ccc2[nH]c3c(c2c1)CCCC3)Nc1ccc(Cl)cc1Cl | 8.0 | 2.5 | 27.0* | -1.7
O=C(/C=C/c1cccc(C(F)(F)F)c1)Nc1cccc(C(F)(F)F)c1 | -0.9 | 7.9 | 13.8* | -14.4
CN(C)c1ccc(C=C2C(=O)OC(C)(C)OC2=O)cc1 | -92.7 | 14.5 | 0.3 | -6.1
Cc1csc(NC(=O)c2ccc(COc3ccc(Cl)c(Cl)c3)o2)n1 | · | · | · | -0.7
N#CC1CC(c2ccccc2)Nc2cc(Cl)ccc2N1 (configuration not stated) | 6.8 | 7.6 | 13.5* | -2.5
O=C(Nc1ccc(Cl)cc1)Nc1nnc(CSCc2ccccc2)s1 | -21.3 | 38.3 | -6.0 | -7.7
CC(NC(N)=O)C(=O)Nc1ccc(Cl)c(S(=O)(=O)Nc2ccc(Cl)cc2)c1 (configuration not stated) | 4.2 | 12.5 | 2.1 | -3.6
C=CCCC(=O)Nc1nc(C)c(-c2csc(Nc3ccc(Cl)cc3Cl)n2)s1 | -13.8 | 13.8 | 12.2* | 2.3
COc1ccc(NC(=O)c2cc(-c3ccccc3)oc2C)cc1 | 10.9 | -2.0 | 17.5* | -16.6
Oc1c(C=C2N=c3ccccc3=N2)sc(=S)n1C1CCCC1 | -23.1 | -5.8 | -1.6 | 10.5
CCOc1ccc(CCN2C(=S)N([C@@H](CC(C)C)CN3CCCC3CN3C(=S)NC[C@@H]3Cc3ccc(O)cc3)C[C@@H]2CC(C)C)cc1 (some centres not stated) | · | · | 11.9* | -33.9
CC(=O)Nc1ccc(S(=O)(=O)Nc2nc3ccc([N+](=O)[O-])cc3s2)cc1 | 0.6 | 13.0 | 15.7* | -27.2
Cc1ccccc1CN1CCCCC(NC(=O)Nc2cccc([N+](=O)[O-])c2)C1=O (configuration not stated) | · | · | · | -21.3
CCc1cc(C(=O)Nc2cc(S(=O)(=O)N(CC)CC)ccc2N2CCN(C)CC2)sc1C | 25.8 | · | -2.2 | -2.1
CCOC(=O)C1CCN(S(=O)(=O)c2ccc3c(c2)CC(C)N3C(=O)C2CCC2)CC1 (configuration not stated) | 10.1 | 2.3 | 24.1* | 4.4
C[C@@H]1COc2cc(Br)ccc2S(=O)(=O)N1Cc1cn(Cc2ccc(Br)cc2)nn1 | · | · | · | 8.9
COc1cc(NC(=O)c2cnc(N)s2)cc(C(=O)Nc2cccc(C(F)(F)F)c2)c1 | 17.2 | · | 36.7* | -30.6
O=C(COC(=O)c1cc(NS(=O)(=O)c2cccs2)ccc1O)Nc1ccc(F)c(F)c1F | -6.1 | 23.2 | -0.8 | -27.9
Clc1cccc(Cl)c1C1Nc2cccc3cccc(c23)N1 | -25.5 | 56.0* | -0.7 | 8.2
Clc1ccc([C@H]2OC[C@@]3(CNCCN4CCOCC4)CS[C@H](c4ccc(Cl)cc4)N23)cc1 | · | · | · | 5.5
CCn1c(SCC(=O)NN=Cc2cccc(OCc3ccccc3)c2)nnc1-c1ccc(OC)c(OC)c1 | · | · | · | -10.0
O=C(Cc1ccccc1F)Nc1nnc(-c2cccnc2)s1 | · | · | · | 1.0
COC(=O)[C@H](C(C)C)N1Cc2nnn(Cc3ccccc3)c2-c2ccccc2S1(=O)=O | · | · | · | 1.2
Cc1ccc(NC(=O)CC2S/C(=N/N=C/c3c[nH]c4ccccc34)NC2=O)cc1 (configuration not stated) | 15.4 | 26.4 | 11.4* | -18.7
CC(C)(C)OC(=O)/C=C/[C@H](CCCCl)Sc1ccc(C(C)(C)C)cc1 | · | · | · | -6.3
COc1cc(/C=N/NC(=O)c2cc(-c3ccc4c(c3)OCO4)n[nH]2)ccc1O | -2.7 | -8.9 | 28.1* | 1.6
CCOC(=O)[C@]12CCCC3=C1N(CCC3)C(=O)[C@@H](CC(=O)NCC1CCCCC1)C2 | · | · | · | 1.0
Cc1c2cnn(CC(=O)Nc3c(F)c(F)cc(F)c3F)c(=O)c2c(C)n1Cc1ccccc1F | -12.8 | 62.0* | -7.0 | -1.8
